# ST2 inh: inhibitors of human ST2 (IL1RL1) binding to IL-33, primary screen, biochemical, AlphaLISA; Interleukin-1 receptor-like 1 (Homo sapiens), Q01638; AlphaLISA ST2-Fc/biotin-IL-33 interaction, 1 h; inhibition, % for hits at 17 µM; hit rate 2.3% among 78,000; AID 1259354, 2018; in the data active = inhibition above about 30%
# Target sequence (Q01638 whole entry, looked up): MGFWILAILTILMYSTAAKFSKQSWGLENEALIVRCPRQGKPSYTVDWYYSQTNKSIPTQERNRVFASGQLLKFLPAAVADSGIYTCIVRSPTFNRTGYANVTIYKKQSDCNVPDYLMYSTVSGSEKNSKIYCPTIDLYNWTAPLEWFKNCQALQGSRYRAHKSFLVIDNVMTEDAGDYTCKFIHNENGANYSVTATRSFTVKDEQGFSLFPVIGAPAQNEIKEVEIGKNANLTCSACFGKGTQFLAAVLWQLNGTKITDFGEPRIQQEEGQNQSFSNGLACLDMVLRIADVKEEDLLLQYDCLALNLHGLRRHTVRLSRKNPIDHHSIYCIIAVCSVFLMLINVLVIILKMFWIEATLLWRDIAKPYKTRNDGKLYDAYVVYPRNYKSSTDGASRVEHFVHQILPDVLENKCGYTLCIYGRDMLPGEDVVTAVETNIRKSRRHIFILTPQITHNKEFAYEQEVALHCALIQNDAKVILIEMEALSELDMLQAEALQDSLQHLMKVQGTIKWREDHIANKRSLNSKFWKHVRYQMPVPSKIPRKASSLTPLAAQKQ
# Starred values were filed as active, the others as inactive; i = inactive; ! = not confirmed by another sample. Only a selection was taken, and hits are over-represented in it overall.
SMILES,ST2 inh
COc1ccc(/C=C(\C#N)c2nc3ccccc3[nH]2)c(OC)c1,i
CNC(=O)c1cc(-c2c(F)cccc2OC)ccc1Cl,i
CCN1CCN(Cc2c(C)[nH]c3c(C)cc(C)cc3c2=O)CC1,i
CN1CC2(CCCN(Cc3nnc(-c4ccco4)o3)CC2)OC1=O (centres undefined),i
Cc1ccc(-c2csc3ncn(-c4ccccc4)c(=O)c23)c(C)c1,i
COc1cc([N+](=O)[O-])cc(C=Nc2ccc3oc(-c4ccccc4C)nc3c2)c1O,i
Cn1cncc1-c1nnc([C@H]2CCN(CC(C)(C)C)C2)o1,i
CCOc1ccc(C(=O)Nc2ccc(C)c(OCc3cc(=O)n4cccc(C)c4n3)c2)cc1,i
CN(C)N1C(=O)CC(Nc2ccc(F)cc2)C1=O (centres undefined),i
Cc1ccc(C(=O)N2CCCN(C(=O)c3ccc(C)cc3)CC2)cc1,i
CCc1nc(C)c(C(=O)N2CC[C@@H](c3sccc3C)[C@H](O)C2)o1,i
O=C(CSC1=NC(=O)C(Cc2ccccc2)C(=O)N1)Nc1ccccn1 (centres undefined),i
C/C(=C\C(=O)c1ccc(Cl)cc1)Nc1ccccc1O,30%*
COc1ccc(C2SCCN2S(=O)(=O)c2cccc(C)c2)cc1 (centres undefined),i
COc1ccccc1C(=O)N1CCN(Cc2cnn3cccnc23)CC1,i
CCOC(=O)c1ccc(N2CSC3=C(C#N)C(c4ccccc4F)CC(=O)N3C2)cc1 (centres undefined),i
CCc1nnc(NC(=O)c2ncn[nH]2)s1,i
N#Cc1c(N)sc2c1CCCC2,31%*
O=S(=O)(c1ccccc1)N(Cc1ccccc1)Cc1ccccc1,i
CCOC(=O)c1ccc(NS(=O)(=O)c2ccc3c4c(cccc24)C(=O)N3)cc1,i
N#Cc1ccccc1N=Cc1ccc(Br)c([N+](=O)[O-])c1,30%*
O=S(=O)(c1ccccc1)c1cccc(S(=O)(=O)N2CCOCC2)c1,i
CCn1nc(C(C)C)cc1C(=O)N1CCC(O)(CN(C)C)C1 (centres undefined),i
COc1ccc(Cn2cnc([N+](=O)[O-])c2)cc1Br,i
O=C(C1CCN(Cc2ccco2)CC1)N1CCOC(Cc2ccccc2)C1 (centres undefined),i
SMILES,ST2 inh
CC(=O)c1ccc(NC(=O)C(Cc2ccccc2)N2C(=O)c3ccccc3C2=O)cc1 (centres undefined),i
CC(C)C(Nc1ccc(C(F)(F)F)cc1[N+](=O)[O-])C(=O)O (centres undefined),i
Cc1ccc(CNc2oc(-c3ccc([N+](=O)[O-])cc3)nc2C#N)cc1,i
Cc1ccc2nc(SCC(=O)NC(C)(C)C)[nH]c2c1,i
COc1ccc(-c2cc(-c3ccccc3)nc(N3CCOCC3)n2)cc1OC,i
COCC1=C(C(=O)OC)C(c2ccncc2)C(C#N)=C(N)O1 (centres undefined),i
O=S(=O)(Nc1cc(Br)c2oc3c(c2c1)CCCC3)c1ccccc1,i
COc1ccc(-c2nc(N3CCOCC3)[nH]c(=O)c2C#N)cc1,i
Cc1cc(C)n(C2CCN(Cc3cc(C(C)C)no3)C2)n1 (centres undefined),i
O=[N+]([O-])c1cccc(CN2CCCCC2CCO)c1 (centres undefined),i
CCOc1cc(/C=C2\C(=O)Nc3ccc(Br)cc32)c(Br)cc1OC,41%*
CN(C)CCN(C)[C@@H]1[C@H](O)[C@H](CO)O[C@@H]1CNC(=O)c1ccco1,i
COc1ccc(OCC(=O)Nc2ccc(OC)cc2[N+](=O)[O-])cc1,i
NC(=O)Cn1c(=O)n(CCCC(=O)NCc2ccco2)c(=O)c2sccc21,i
C(=Nc1cc(-c2ccccc2)nn1-c1ccccc1)c1cccnc1,33%*
CC1CC(C)CN(CCCNC(=O)c2cc3cc4ccc(Cl)cc4nc3o2)C1 (centres undefined),i
Cn1cc(C=C2C(=O)OC3(CCCCC3)OC2=O)c2ccccc21,41%*
CCC1CCCCN1CCCNc1ncnc2nc[nH]c12 (centres undefined),i
CCN(CC)c1ccc(N=Cc2ccccc2O)cc1,79%*
CCN(CC)c1cc(C)c2cc(NC(=O)c3ccco3)ccc2n1,i
O=C(O)C1NC(c2cc(Br)ccc2O)C2C(=O)N(c3ccccc3)C(=O)C12 (centres undefined),i
Cc1ccc(C)c(N2CCN(Cc3ccc(-c4ccccc4[N+](=O)[O-])o3)CC2)c1,38%*
O=C(c1nc(N2CCCC2)nc2c1CCCC2)N1CCN(Cc2ccc3c(c2)OCO3)CC1,32%*
CC(C)c1ccc(S(=O)(=O)N=C2C=CC(=O)c3ccccc32)cc1,45%*
COc1ccc2nc(N=C(N)NC(C)=O)nc(C)c2c1,i
O=S(=O)(Nc1cccc(F)c1)c1ccc(Cl)cc1,i

# Screening results deposited in PubChem BioAssay by Paczesny and Yang Labs, IUPUI and University of Michigan.
